The target in assay [1] is Collagenase 3 (Homo sapiens) (UniProt P45452). Description: NVS_ENZ_hMMP13: NovaScreen (NVS) Enzymatic Assay for human Matrix Metalloproteinase-13 (MMP13) (AID 2283182). On the procedure:
NVS_ENZ_hMMP13 is a biochemical, single-readout assay that uses extracted gene-proteins in a cell-free assay. Measurements were taken 1 hour after chemical dosing in a 96-well plate.NVS_ENZ_hMMP13 is one of one assay component(s) measured or calculated from the NVS_ENZ_hMMP13 assay. It is designed to make measurements of enzyme activity, a form of enzyme reporter, as detected with fluorescence intensity signals by Fluorescence technology.Data from the assay component NVS_ENZ_hMMP13 was analyzed into 1 assay endpoint. This assay endpoint, NVS_ENZ_hMMP13, was analyzed in the positive analysis fitting direction relative to DMSO as the negative control and baseline of activity. […] Furthermore, this assay endpoint can be referred to as a primary readout, because this assay has produced multiple assay endpoints where this one serves a enzymatic activity function. […]
Binding assays used specific radioligands (tritiated, iodinated) with non-radioactive competitive displacement ligands in agonist or antagonist protocols (as indicated) and various reference compounds and inhibitors to titrate specific binding to receptors and transporters. Most enzyme assays (CYPs, kinases, phosphatases, proteases, HDACs) used recombinant protein and specific substrates (fluorescence mostly, some colorimetric and radioactive) and inhibitors, followed by a biochemical separation of substrate and product. […]

Assay [2] concerns the target human Matrix Metalloproteinase-2 (MMP2), MMP2 (gene 4313) (UniProt P08253). Description: NVS_ENZ_hMMP2: NovaScreen (NVS) Enzymatic Assay for human Matrix Metalloproteinase-2 (MMP2) (AID 2283184). In outline:
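Cell-free recombinant MMP2 activity with a fluorescent substrate, read 1 h after dosing. Primary screen in duplicate at 25 uM; actives then run in concentration series; loss of signal fitted versus DMSO.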

Assay [3] has as its target human Matrix Metalloproteinase-3 (MMP3), MMP3 (gene 4314) (UniProt P08254). Description: NVS_ENZ_hMMP3: NovaScreen (NVS) Enzymatic Assay for human Matrix Metalloproteinase-3 (MMP3) (AID 2283185). Put shortly:
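Cell-free recombinant human MMP3 activity, fluorescence intensity read 1 h after dosing. Primary screen duplicate at 25 uM, actives retested in concentration series; loss of signal vs DMSO baseline.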

For assay [4], the target named is human Matrix Metalloproteinase-7 (MMP7), MMP7 (gene 4316) (UniProt P09237). Description: NVS_ENZ_hMMP7: NovaScreen (NVS) Enzymatic Assay for human Matrix Metalloproteinase-7 (MMP7) (AID 2283183). In outline:
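Cell-free fluorescence enzymatic assay read 1 h after compound addition, activity loss analyzed against DMSO. Primary duplicate testing at 25 uM; compounds meeting threshold rerun in singleton concentration-response up to 50 uM.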

Assay [5] concerns the target human p21 Activated Kinase 4 (PAK4), PAK4 (gene 10298) (UniProt O96013). Description: NVS_ENZ_hPAK4: NovaScreen (NVS) Enzymatic Assay for human p21 Activated Kinase 4 (PAK4) (AID 2283189). As for the experimental part: NVS_ENZ_hPAK4 is a biochemical, single-readout assay that uses extracted gene-proteins in a cell-free assay. Measurements were taken 1 hour after chemical dosing in a 384-well plate.NVS_ENZ_hPAK4 is one of one assay component(s) measured or calculated from the NVS_ENZ_hPAK4 assay. It is designed to make measurements of enzyme activity, a form of enzyme reporter, as detected with fluorescence intensity signals by Fluorescence and electrophoretic mobility shift technology.Data from the assay component NVS_ENZ_hPAK4 was analyzed into 1 assay endpoint. This assay endpoint, NVS_ENZ_hPAK4, was analyzed in the positive analysis fitting direction relative to DMSO as the negative control and baseline of activity. Using a type of enzyme reporter, loss-of-signal activity can be used to understand changes in the enzymatic activity as they relate to the gene PAK4. Furthermore, this assay endpoint can be referred to as a primary readout, because this assay has produced multiple assay endpoints where this one serves a enzymatic activity function. To generalize the intended target to other relatable targets, this assay endpoint is annotated to the kinase intended target family, where the subfamily is serine/threonine kinase. […]

The target of assay [6] is human Phosphodiesterase 4A1 (PDE4A1), PDE4A (gene 5141) (UniProt P27815). Description: NVS_ENZ_hPDE4A1: NovaScreen (NVS) Enzymatic Assay for human Phosphodiesterase 4A1 (PDE4A1) (AID 2283191). Put shortly:
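Cell-free recombinant human PDE4A1 with fluorescent substrate; product separated by electrophoretic mobility shift, 1 h. Screened at 25 uM, then up to 50 uM in concentration-response; loss of signal fitted against DMSO.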

Each structure is given as a SMILES string. Results filed as inconclusive are left out. Active and inactive are the calls of the source. Rule for the calls: active = hit-call score of the fitted dose curve at least 0.9, where 1 is the maximum; inconclusive = response in the unintended direction; inactive = score below 0.9.

One may read the AC50 as the concentration giving half of the maximal activity seen.

Chain of human Matrix Metalloproteinase-2 (MMP2), MMP2 (gene 4313) (P08253 whole entry, looked up): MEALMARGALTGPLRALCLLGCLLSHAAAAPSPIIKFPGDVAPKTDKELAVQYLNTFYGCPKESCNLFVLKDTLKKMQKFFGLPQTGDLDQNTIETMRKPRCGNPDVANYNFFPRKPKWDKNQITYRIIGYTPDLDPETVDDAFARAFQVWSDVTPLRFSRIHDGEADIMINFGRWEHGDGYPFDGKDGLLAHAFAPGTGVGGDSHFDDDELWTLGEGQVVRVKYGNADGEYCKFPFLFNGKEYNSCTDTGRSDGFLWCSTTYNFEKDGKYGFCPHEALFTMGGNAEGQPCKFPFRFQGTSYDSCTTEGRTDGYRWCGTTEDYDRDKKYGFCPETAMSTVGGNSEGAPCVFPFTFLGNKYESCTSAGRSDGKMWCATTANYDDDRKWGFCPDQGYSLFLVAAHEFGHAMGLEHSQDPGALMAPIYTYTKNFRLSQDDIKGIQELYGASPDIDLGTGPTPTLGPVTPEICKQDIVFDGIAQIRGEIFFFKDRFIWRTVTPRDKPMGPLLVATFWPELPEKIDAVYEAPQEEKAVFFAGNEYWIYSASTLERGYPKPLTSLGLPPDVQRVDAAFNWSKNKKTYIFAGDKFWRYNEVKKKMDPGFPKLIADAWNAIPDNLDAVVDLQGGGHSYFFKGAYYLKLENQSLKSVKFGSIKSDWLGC
Chain of human p21 Activated Kinase 4 (PAK4), PAK4 (gene 10298) (O96013 whole entry, looked up): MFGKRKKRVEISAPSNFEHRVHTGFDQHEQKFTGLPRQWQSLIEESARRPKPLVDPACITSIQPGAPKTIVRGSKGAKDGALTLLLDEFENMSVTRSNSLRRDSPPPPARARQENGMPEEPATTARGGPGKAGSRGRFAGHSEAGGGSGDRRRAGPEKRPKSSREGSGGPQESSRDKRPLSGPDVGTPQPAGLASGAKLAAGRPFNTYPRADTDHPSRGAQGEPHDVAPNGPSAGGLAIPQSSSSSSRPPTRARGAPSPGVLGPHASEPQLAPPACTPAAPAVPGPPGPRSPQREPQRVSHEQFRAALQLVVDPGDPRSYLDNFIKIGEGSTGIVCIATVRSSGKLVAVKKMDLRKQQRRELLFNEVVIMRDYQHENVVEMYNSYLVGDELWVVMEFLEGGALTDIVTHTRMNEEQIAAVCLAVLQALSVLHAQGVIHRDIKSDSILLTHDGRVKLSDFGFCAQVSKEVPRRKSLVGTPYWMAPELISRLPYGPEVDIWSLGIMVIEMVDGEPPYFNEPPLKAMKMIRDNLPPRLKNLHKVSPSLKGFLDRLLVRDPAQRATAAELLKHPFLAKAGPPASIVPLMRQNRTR
Chain of human Matrix Metalloproteinase-7 (MMP7), MMP7 (gene 4316) (P09237 whole entry, looked up): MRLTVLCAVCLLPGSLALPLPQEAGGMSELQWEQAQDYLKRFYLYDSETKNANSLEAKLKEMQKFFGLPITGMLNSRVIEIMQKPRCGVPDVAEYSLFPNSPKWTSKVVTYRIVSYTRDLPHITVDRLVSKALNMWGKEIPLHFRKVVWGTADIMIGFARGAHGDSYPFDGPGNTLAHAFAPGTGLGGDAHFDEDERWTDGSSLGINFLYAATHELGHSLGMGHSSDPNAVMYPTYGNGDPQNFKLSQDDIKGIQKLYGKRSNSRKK
Chain of human Phosphodiesterase 4A1 (PDE4A1), PDE4A (gene 5141) (P27815 whole entry, looked up): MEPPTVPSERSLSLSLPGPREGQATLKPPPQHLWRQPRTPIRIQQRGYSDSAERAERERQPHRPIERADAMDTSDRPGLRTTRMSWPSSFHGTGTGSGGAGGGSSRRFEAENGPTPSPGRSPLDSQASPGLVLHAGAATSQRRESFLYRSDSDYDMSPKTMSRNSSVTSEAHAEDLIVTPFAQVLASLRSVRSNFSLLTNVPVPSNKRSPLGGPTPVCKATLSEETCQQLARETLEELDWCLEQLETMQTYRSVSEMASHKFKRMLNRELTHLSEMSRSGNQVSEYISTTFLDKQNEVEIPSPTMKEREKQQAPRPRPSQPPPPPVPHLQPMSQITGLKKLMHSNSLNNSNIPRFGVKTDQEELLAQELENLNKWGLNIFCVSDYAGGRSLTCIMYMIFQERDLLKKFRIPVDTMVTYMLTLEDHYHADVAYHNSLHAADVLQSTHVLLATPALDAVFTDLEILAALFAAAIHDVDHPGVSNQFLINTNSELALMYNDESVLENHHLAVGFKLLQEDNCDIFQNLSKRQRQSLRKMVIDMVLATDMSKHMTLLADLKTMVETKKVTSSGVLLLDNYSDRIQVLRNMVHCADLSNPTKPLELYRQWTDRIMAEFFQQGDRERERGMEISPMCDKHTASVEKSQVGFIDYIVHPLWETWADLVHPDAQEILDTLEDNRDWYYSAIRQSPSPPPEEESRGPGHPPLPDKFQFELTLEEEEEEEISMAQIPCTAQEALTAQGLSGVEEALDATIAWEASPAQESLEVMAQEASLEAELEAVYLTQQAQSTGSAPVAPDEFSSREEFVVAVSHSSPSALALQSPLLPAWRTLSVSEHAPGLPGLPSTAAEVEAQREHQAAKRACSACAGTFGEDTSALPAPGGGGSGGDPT
Chain of human Matrix Metalloproteinase-3 (MMP3), MMP3 (gene 4314) (P08254 whole entry, looked up): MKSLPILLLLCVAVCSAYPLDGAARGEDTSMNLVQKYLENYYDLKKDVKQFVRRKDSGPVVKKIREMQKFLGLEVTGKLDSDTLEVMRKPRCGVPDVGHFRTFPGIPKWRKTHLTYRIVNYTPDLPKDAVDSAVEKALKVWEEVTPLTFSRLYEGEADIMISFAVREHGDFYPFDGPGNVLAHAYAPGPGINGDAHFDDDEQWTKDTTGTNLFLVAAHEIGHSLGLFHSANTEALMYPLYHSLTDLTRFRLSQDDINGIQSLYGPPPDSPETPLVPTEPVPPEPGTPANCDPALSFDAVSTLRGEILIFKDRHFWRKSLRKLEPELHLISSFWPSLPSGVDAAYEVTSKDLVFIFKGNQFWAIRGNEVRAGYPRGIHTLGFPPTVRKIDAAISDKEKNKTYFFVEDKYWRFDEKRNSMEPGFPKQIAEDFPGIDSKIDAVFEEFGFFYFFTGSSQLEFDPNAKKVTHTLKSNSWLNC

On to `COc1cc(-c2ccc(N)c(OC)c2)ccc1N`, for which the AC50 in assay [1] was 17.9 µM (active); in assay [2], 7.86 µM (active).

`O=C(O)C(F)(F)C(F)(F)C(F)(F)C(F)(F)C(F)(F)C(F)(F)C(F)(F)C(F)(F)C(F)(F)C(F)(F)F`: the values for the AC50 in assay [1], in assay [2] and in assay [3] were 23.3 µM (active), 21.9 µM (active) and 10.3 µM (active), respectively.

With `O=C1C2(Cl)C3(Cl)C4(Cl)C(Cl)(Cl)C5(Cl)C3(Cl)C1(Cl)C5(Cl)C24Cl` (centres undefined), the half-maximal activity concentration (AC50) in assay [4] was 5.85 µM (active).

Consider `C[C@]12CCC(=O)C[C@@H]1CC[C@@H]1[C@@H]2CC[C@]2(C)[C@@H](O)CC[C@@H]12`, for which the molecule was classed as inactive in assay [5].

As for `CC(C)(OO)c1ccccc1`, the molecule was classed as inactive in assay [5].

For `CCN1CCC2(CC1)COc1cc3c(cc12)N(C(=O)c1ccc(-c2ccc(-c4nnc(C)o4)cc2C)cc1)CC3`, the AC50 in assay [6] was 10.2 µM (active).

Source of the values: PubChem BioAssay (EPA / NIEHS).
